According to PubChem BioAssay AID602261 (Sanford-Burnham Center for Chemical Genomics, 2012):
Out of some 360,000 compounds screened, about 2,400 (0.67%) were called active. Many of the other results were omitted from the sample, so actives are more common in it than they were. A number with no mark means an inactive call.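 The calls were made as follows: active = compounds whose normalised, plate-corrected inhibition of enzyme fluorescence in the single-dose primary screen is 50% or more; inactive = the rest.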

Each molecule was assayed against Fatty acid synthase (Homo sapiens) (UniProt P49327) (assay: inhibition of human FAS-TE enzyme activity – biochemical, fluorescence intensity, uHTS, primary screen (AID 602261;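 also: 0% = DMSO with enzyme and 100% = substrate without enzyme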)). Details: recombinant FAS-TE, OMFH fluorogenic substrate, fluorescence endpoint; at 15 µM; hits give high values.
Chain of Fatty acid synthase (Homo sapiens) (P49327 whole entry, looked up): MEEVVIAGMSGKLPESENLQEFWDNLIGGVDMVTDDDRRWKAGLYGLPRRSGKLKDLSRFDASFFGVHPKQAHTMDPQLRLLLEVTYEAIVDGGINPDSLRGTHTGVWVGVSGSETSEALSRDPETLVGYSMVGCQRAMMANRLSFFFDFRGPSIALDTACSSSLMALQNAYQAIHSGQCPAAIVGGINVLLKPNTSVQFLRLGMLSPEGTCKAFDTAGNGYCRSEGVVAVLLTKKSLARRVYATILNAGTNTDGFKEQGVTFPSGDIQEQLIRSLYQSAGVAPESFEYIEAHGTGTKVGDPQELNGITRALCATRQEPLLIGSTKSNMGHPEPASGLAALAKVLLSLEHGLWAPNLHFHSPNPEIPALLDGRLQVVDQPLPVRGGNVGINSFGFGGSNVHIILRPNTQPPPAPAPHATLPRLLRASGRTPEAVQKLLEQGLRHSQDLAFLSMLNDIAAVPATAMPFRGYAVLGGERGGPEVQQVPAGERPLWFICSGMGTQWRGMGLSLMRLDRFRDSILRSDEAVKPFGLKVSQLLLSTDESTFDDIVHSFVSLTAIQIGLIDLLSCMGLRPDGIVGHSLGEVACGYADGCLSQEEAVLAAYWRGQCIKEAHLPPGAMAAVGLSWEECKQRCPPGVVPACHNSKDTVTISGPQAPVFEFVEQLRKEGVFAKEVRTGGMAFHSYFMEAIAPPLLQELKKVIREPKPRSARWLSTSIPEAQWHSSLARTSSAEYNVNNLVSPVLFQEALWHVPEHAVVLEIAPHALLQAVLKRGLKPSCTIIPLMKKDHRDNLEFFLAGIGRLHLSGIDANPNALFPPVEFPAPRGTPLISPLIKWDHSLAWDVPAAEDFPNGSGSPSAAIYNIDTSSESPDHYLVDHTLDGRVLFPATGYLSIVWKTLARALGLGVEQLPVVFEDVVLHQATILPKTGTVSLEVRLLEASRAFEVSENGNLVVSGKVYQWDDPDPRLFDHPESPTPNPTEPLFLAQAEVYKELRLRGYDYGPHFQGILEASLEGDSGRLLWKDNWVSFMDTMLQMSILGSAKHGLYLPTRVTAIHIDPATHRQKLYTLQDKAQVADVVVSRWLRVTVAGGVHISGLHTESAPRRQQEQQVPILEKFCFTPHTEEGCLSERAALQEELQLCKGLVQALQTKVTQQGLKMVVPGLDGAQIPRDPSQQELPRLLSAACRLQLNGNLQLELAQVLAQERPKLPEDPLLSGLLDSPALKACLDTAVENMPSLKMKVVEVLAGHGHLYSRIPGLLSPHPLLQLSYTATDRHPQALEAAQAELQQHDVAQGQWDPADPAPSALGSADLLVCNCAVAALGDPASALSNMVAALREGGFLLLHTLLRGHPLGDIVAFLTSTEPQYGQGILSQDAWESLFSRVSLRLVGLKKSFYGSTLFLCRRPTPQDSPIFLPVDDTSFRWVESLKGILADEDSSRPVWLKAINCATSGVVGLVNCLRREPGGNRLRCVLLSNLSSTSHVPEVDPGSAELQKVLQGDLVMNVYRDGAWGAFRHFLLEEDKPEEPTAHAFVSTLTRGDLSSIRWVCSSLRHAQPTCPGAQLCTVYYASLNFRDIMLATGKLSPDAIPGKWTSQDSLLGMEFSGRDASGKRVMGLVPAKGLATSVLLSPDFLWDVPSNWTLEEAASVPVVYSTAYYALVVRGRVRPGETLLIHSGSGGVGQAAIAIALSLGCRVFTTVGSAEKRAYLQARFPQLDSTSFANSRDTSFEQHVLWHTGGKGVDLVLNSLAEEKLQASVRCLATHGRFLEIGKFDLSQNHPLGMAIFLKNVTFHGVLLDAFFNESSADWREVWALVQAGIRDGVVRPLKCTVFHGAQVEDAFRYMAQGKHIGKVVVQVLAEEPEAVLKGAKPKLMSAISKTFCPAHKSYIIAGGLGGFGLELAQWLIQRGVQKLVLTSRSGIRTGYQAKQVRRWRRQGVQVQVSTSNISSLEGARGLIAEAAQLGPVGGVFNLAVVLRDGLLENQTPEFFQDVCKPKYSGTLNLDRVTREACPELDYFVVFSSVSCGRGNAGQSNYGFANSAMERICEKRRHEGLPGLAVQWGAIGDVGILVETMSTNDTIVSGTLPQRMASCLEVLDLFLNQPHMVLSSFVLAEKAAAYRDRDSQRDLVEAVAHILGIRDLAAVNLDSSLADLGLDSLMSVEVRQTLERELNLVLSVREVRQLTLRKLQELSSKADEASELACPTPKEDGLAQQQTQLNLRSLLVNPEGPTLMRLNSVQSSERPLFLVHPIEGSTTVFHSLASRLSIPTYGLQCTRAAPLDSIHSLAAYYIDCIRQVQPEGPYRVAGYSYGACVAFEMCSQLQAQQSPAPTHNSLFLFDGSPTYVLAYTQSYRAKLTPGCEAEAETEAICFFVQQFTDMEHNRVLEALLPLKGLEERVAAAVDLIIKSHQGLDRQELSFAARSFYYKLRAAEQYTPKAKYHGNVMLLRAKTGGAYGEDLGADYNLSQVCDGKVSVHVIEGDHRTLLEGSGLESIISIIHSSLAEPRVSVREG

| SMILES | inhibition |
| --- | --- |
| COc1c(C)cc(C(O)c2ncc(-c3cccc(C(F)(F)F)c3)[nH]2)cc1C (stereo not drawn) | 7.9% |
| O=C(CN1CCCCC1)N1c2ccccc2Sc2ccc(C(F)(F)F)cc21 | 11.9% |
| COC(=O)[C@@H](NC(=O)NCc1cccc(OC)c1)C(C)C | -7.7% |
| Cc1ccc(S(=O)(=O)N2CCN(C(=O)c3ccccc3-c3nc4ccccc4s3)CC2)c(C)c1 | 15.3% |
| N#CCC(=O)N/N=C/c1ccc(SCC(=O)Nc2ccccc2)o1 | -2.5% |
| Cc1ccc(S(=O)(=O)n2cnc3ccccc32)c(C)c1 | -4.2% |
| CC(=O)c1ccc(N2CCN(S(=O)(=O)c3ccc4c(c3)CC(=O)N4C)CC2)cc1 | 8.9% |
| COc1ccc(C(c2nnnn2Cc2cccs2)N2CCN(c3ccccc3)CC2)cc1OC (stereo not drawn) | 14.2% |
| NC(=O)COC(=O)c1sc2cc(F)ccc2c1Cl | 5% |
| COc1ccc(S(=O)(=O)N2CCCCC2)cc1NC(=O)c1cc([N+](=O)[O-])ccc1N1CCOCC1 | 86.5% (active) |
| O=S1(=O)C[C@@H](N2CCN(CCO)CC2)[C@H](COCc2ccccc2)N1 | -9.7% |
| CC(C)[C@@H]1COC(c2cccc(C3=N[C@H](C(C)C)CO3)c2)=N1 | 1.1% |
| CCOc1ccc(C(=O)NC2CCN(CC(=O)NCc3cccs3)CC2)cc1 | -3.1% |
| COc1ccccc1C(=O)OCC(=O)Nc1cccc(S(=O)(=O)NC2=NCCCCC2)c1 | -6.9% |
| CCCn1c(N)c(C(=O)CSc2nc3ccccc3c(=O)n2-c2ccc(OC)cc2)c(=O)[nH]c1=O | -0.6% |
| CC(NC(=O)C1CCC(CNc2c(N3CCOCC3)c(=O)c2=O)CC1)c1ccccc1 (stereo not drawn) | 3.6% |
| COC1C(CO)OC(n2cnc3c(=S)nc(N)[nH]c32)C1O (stereo not drawn) | -3.8% |
| CCCN1CCN(C(=O)Cn2ncc3ccccc32)CC1 | -2.9% |
| Cc1ccc(-c2noc(CSc3nnc(-c4cccs4)n3C)n2)cc1 | -14.2% |
| O=C(Nc1ccc(N2C(=O)c3cccc4cccc(c34)C2=O)cc1)c1ccc(N2CCCCC2)c([N+](=O)[O-])c1 | 56.4% (active) |
| CCc1ccc(C(=O)CSc2nnc(C)c(=O)[nH]2)cc1 | -4.7% |
| Cc1cc(C)n2nc(CNS(=O)(=O)c3c(F)c(F)c(F)c(F)c3F)nc2n1 | 12.1% |

| SMILES | inhibition |
| --- | --- |
| Cc1ccc(NC(=O)[C@H](Cc2ccccc2)NC(=O)CC[C@H]2O[C@@H](n3ccc(=O)[nH]c3=O)[C@H](O)[C@@H]2O)cc1C | -9.9% |
| O=C(Nc1ccc(OC(F)(F)F)cc1)c1ccc2c(c1)no[n+]2[O-] | 50.7% (active) |
| COc1ccc([N+](=O)[O-])cc1N(CC(O)CN(CC(C)C)CC(C)C)S(=O)(=O)c1ccc(C)cc1 (stereo not drawn) | 32.7% |
| COCCn1c(CN2CCC(Cc3ccccc3)CC2)nc2c1c(=O)n(C)c(=O)n2C | 53.4% (active) |
| Cc1nc2ccccc2nc(=O)c1NNc1ccc([N+](=O)[O-])cc1 | -7.2% |
| COc1ccc(C(=O)N(C)CC(O)c2ccccc2)cc1OC1CCN(C(C)=O)CC1 (stereo not drawn) | 0.7% |
| COC(=O)CN(c1cccc(C(C)=O)c1)S(C)(=O)=O | -7% |
| CCOCCCN(C)C1CCN(C(=O)c2oc3ccccc3c2NC(=O)COc2cccc(C)c2)CC1 | 1.2% |
| N#Cc1c(/N=C/N2CCCC2)oc(-c2ccccc2)c1-c1ccccc1 | 27.6% |
| COc1ccc2nc(N3CCN(C(=O)c4ccc([N+](=O)[O-])o4)CC3)sc2c1 | 10.7% |
| CCCOC(=O)c1ccc(N2C(=O)c3ccccc3C2=O)cc1 | -2.6% |
| O=C(NC1CCCC1)C1c2ccccc2OCC(=O)N1Cc1ccccc1 (stereo not drawn) | -7.8% |
| Cc1cccc(N2CCN(C(=O)c3cc4c(=O)[nH]c5ccccc5c4n3C)CC2)c1C | 5% |
| CCN(c1ccccc1)S(=O)(=O)c1ccc(C(=O)Nc2ccccc2OC)cc1 | 19.5% |
| COc1ccccc1C(=O)NC(CCSC)C(=O)NNC(=O)c1ccccc1C (stereo not drawn) | -1.2% |
| Nc1nnnn1/N=C/c1cc([N+](=O)[O-])ccc1O | -3.3% |
| COCCNC(=O)CCCn1c(=O)c2ccccc2n(Cc2cccc([N+](=O)[O-])c2)c1=O | 55.7% (active) |
| O=C(NCCN1CCOC1=O)C1CCC(=O)N(CCc2ccc(Cl)cc2)C1 (stereo not drawn) | 0.7% |
| COc1ccc2c(CC(=O)NNC(=O)c3ccccc3F)coc2c1 | -5% |
| Cc1c(C(=O)NC(C)C2CC3CCC2C3)cccc1[N+](=O)[O-] (stereo not drawn) | 11.2% |
| CC1(c2cccc(N)c2)OCCO1 | -9.3% |
| Cc1ccc(C)c(S(=O)(=O)Nc2cccc(-n3cnnn3)c2)c1 | 4.5% |

| SMILES | inhibition |
| --- | --- |
| Cc1ccc(S(=O)(=O)N2C[C@]3(O)C[C@@H]4C(=O)N(c5ccccc5)C(=O)[C@@H]4C[C@]3(OC(=O)NC3CC3)C2)cc1 | 5.3% |
| Cc1cccc([C@@H]2[C@@H]3C(=O)N(C)C(=O)[C@@H]3[C@@H]3C(=O)Nc4ccccc4C(=O)N23)c1 | -6.8% |
| CN(C)C(=O)CCc1ccc2c3c([nH]c2c1)[C@]1(CCC2CCCC2)[C@@H](C(=O)N2CCOCC2)C[C@H](CC(=O)NCc2ccco2)C(=O)N1CC3 | 21.1% |
| COc1ccc(-c2nnc(SC(=O)N3c4ccccc4Sc4ccccc43)o2)cc1 | 51.9% (active) |
| O=[N+]([O-])c1ccc(CN2CC(N3CC=CC3)CS2(=O)=O)cc1 (stereo not drawn) | -9.2% |
| O=S(=O)(c1cnccc1N1CCN(/N=C/c2ccc(Br)cc2)CC1)N1CCCCC1 | 31.4% |
| CC(C)Oc1ccc(CCc2n[nH]c(=S)n2Cc2ccccc2)cc1 | 19.3% |
| COc1cc(/C=C(/NC(=O)c2ccccc2)C(=O)Nc2cccc(O)c2)c([N+](=O)[O-])cc1OC | -3.8% |
| CCN1C(=O)[C@H]2[C@@H](c3ccc(-c4ccc(F)cc4)cc3)N[C@@](Cc3ccccc3)(C(=O)OC)[C@H]2C1=O | 65.3% (active) |
| Cc1noc(C)c1NC(=O)Nc1cccc2c1O[C@H](CN(C)S(=O)(=O)c1c(C)noc1C)[C@@H](C)CN([C@H](C)CO)C2=O | 3.4% |
| O=C(c1cnccn1)N1CCN(S(=O)(=O)c2cccc(Cl)c2)CC1 | -6.3% |
| O=C(Nc1ccccc1Cl)/C(Cl)=C(\Cl)S(=O)c1ccccc1 (stereo not drawn) | 73.7% (active) |
| O=C(COc1ccc(Cl)cc1)NCCC1=CCCCC1 | 15.7% |
| Cc1ccc(C)c2[nH]c(=O)c(CCNC(=O)CC(C)C)cc12 | -6.6% |
| Cc1nn(Cc2ccc(F)cc2)c(C)c1NC(=O)c1noc2c1CCc1ccccc1-2 | 17.6% |
| O=[N+]([O-])c1cc(Br)c(O)c(/C=N/Nc2nc3ccccc3s2)c1 | 52.5% (active) |
| O=S(=O)(Cc1noc(-c2ccc(OC(F)(F)F)cc2)n1)c1ccc(F)cc1 | 15.8% |
| Cc1cccc(N2C(=O)C3C(c4ccccc4)OC4(C(=O)c5ccccc5C4=O)C3C2=O)c1 (stereo not drawn) | -2.5% |
| COc1ccc(NS(=O)(=O)c2cc(NC(=O)C3CCCCC3)ccc2N2CCOCC2)cc1 | 10.3% |
| CNC(=O)/C(=C\C=C\c1ccccc1)NC(=O)c1ccc([N+](=O)[O-])cc1 | 88.8% (active) |
| Brc1ccccc1/C=N/Nc1nc2ccccc2o1 | -4.3% |
| COCCSc1nnc(NC(=O)c2cc(OC)c(OC)cc2[N+](=O)[O-])s1 | -10.4% |

| SMILES | inhibition |
| --- | --- |
| O=C(Nc1ccccc1Cl)c1ccccc1S(=O)(=O)c1ccccc1[N+](=O)[O-] | 6.3% |
| CC1CCN(c2ccc(C(=O)NCc3ccc4c(c3)OCO4)cc2[N+](=O)[O-])CC1 | 13.7% |
| COc1ccc(C2Nc3ccccc3C(=O)N2c2ccc(Cl)cc2)cc1Cn1cc([N+](=O)[O-])cn1 (stereo not drawn) | 69.9% (active) |
| Cc1nnc(SCc2ccc(C(=O)c3ccc(Cl)cc3)o2)n1-c1ccccc1 | 2.7% |
| CC[C@@]12C(=O)N(c3ccccc3)C(=O)N1[C@H](c1ccc(Br)cc1)[C@@H]1C(=O)N(C(C)(C)C)C(=O)[C@@H]12 | 13.2% |
| COc1ccc(CNC(=O)CCCn2nc(C)c([N+](=O)[O-])c2C)cc1 | 10.9% |
| CCOc1ccc(Nc2nc(Cl)nc(N3CCN(c4ccc(OC)cc4)CC3)n2)cc1 | 57.9% (active) |
| Cc1cccc([C@@H]2[C@@H]3C(=O)N(Cc4ccccc4)C(=O)[C@@H]3[C@]3(C)C(=O)N(c4ccc(Br)cc4)C(=O)N23)c1 | 39.4% |
| Cc1cccc(N2CCC(NCc3c(C(=O)N4CCCCC4)nc4c(C)cccn34)CC2)c1 | -1.6% |
| O=S(=O)(Nc1cccc(-n2cnnn2)c1)c1cnc(Cl)c(Cl)c1 | 56.8% (active) |
| Cc1ccccc1-c1nc(CS(=O)(=O)CC(=O)N2CCc3ccccc3C2)c(C)o1 | 10% |
| N[C@@H](Cc1ccccc1)C(=O)N1CCC(C(=O)NCC(=O)Nc2ccc(F)cc2)CC1 | -6.7% |
| O=C(OC1CCOC1=O)c1ccc(-c2nc3ccccc3s2)s1 (stereo not drawn) | 51.7% (active) |
| Cc1ccc(C(=O)N/C(=C\c2cn(S(=O)(=O)N(C)C)c3ccccc23)C(=O)N2CCCC2)cc1 | 86.5% (active) |
| COc1cccc(N2C(=O)CN(Cc3ccccc3)C2=S)c1 | -0.9% |
| Cc1ccc(N2C(=O)N3[C@@H]4c5ccccc5OC[C@@H]4[C@@H](c4ccccc4)[C@@]3(C)C2=O)cc1 | 48.3% |
| COc1cc(OC)cc(-c2cc3nc(C4CCN(C(=O)OC(C)(C)C)CC4)cc(=O)n3[nH]2)c1 | -5.7% |
| Cc1ccccc1CN(c1ccc(C(=O)NCC2CCCO2)cc1)S(C)(=O)=O (stereo not drawn) | -11.4% |
| Cc1ccc(Cl)c(OCC(=O)NN2CCN(C)CC2)c1 | -5.7% |
| CC1=C(C(=O)OCC2CCCCC2)C(c2ccc(F)cc2)NC(=O)N1 (stereo not drawn) | 17.2% |
| O=C(Nc1cccc(S(=O)(=O)Nc2ccc(Cl)cc2)c1)c1ccc2c(c1)OCCO2 | 54% (active) |
| CCCCCCSc1ccc([C@@H]2[C@@H]3C(=O)N(CC)C(=O)[C@@H]3[C@]3(C(=O)OC)CCCCN23)cc1OC | 23.1% |
